Screening data deposited in PubChem by several laboratories.
GalR3 antagonist: GalR3 antagonists in HEK293 cells, primary screen, cell-based, fluorescence readout | Galanin receptor type 3 (Homo sapiens), O60755 | HEK293 GalR3-CNG cAMP membrane potential fluorescence; galR3 body fused to GalR1 C-terminus | inhibition, % at 3 µM | 0.44% of 360,000 active;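 active = inhibition above the screen-wide average plus 3 SD, cut at about 13% in these data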;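 also: forskolin and galanin both at EC90 stimulate the cells; cAMP rise reported by CNG channel membrane potential dye signal; 0% = forskolin plus galanin with DMSO and 100% = forskolin alone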
Target sequence (O60755 1-299 limits assumed): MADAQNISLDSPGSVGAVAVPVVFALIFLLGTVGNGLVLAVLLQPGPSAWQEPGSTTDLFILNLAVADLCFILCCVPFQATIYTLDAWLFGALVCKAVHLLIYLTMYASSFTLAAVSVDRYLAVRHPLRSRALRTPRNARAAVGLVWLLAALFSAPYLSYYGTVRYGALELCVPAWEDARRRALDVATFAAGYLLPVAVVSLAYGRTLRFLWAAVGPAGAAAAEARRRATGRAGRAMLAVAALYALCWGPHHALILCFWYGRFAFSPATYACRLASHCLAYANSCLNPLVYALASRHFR
Cardio protect: cardioprotection against H2O2-induced cell death, primary screen, uHTS, H9c2 cells, ATPLite luminescence; H9c2 cardiomyocytes, H2O2 injury protection, 2 h; protection from H2O2 cell death, % at 20 µM; 0.63% of 360,000 active;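 active = compounds giving at least 50% protection of heart cells from peroxide-induced death in the single-dose screen, raw or plate-pattern-corrected value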;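 also: 0% = DMSO wells with peroxide and 100% = DMSO wells without peroxide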
Gli-Sufu block: Gli-Sufu pathway antagonists, primary screen, luciferase luminescence, Sufu-KO-LIGHT cells, uHTS | AID 588413, 2011 | 0.74% of 340,000 active | inhibition, % at 5 µM | Sufu-KO-LIGHT fibroblasts, Gli luciferase reporter luminescence;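 active = inhibition above about 55%, limit read from the data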;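 also: 0% = DMSO-treated cells and 100% = wells with medium but no cells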
COUP-TFII inh: NR2F2 transcriptional activity inhibitors, primary screen, cell-based, luciferase reporter, HEK293T, luminescence | inhibition, % at 8.6 µM | HEK293T NGFI-A luciferase reporter | 0.7% of 370,000 active | AID 686940, 2013 | COUP transcription factor 2 (Homo sapiens), P24468;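 active = inhibition above a per-plate cutoff, mean inhibition of test wells between control levels plus 3 SD, cut at about 38% in these data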;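 also: cells cotransfected with COUP-TFII expression vector driving the NGFI-A reporter; 0% = median of COUP-TF2 test wells and 100% = reporter-only cells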
SMARCA2 activ: SMARCA2 (BRM) function activators, primary screen, cell-based, luminescence, high throughput | activation, % at 9.1 µM | MG213 cells, MMTV-luciferase reporter, dexamethasone, overnight | 1% of 370,000 active | AID 652017, 2013; in the data active = activation above about 7.8%;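 also: 0% = vehicle wells and 100% = reference activator wells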
FXN GAA850 act: FXN promoter activators, primary screen, cell-based, luciferase luminescence, HEK293 lucGAA850. HEK293 lucGAA850 FXN promoter luciferase reporter, 24 h; percent of 10 µM SAHA response. 0.56% of 360,000 active. AID 540364, 2011. activation, % at 6 µM;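 active = activation above the average of all compounds screened plus 3 SD, cutoff fixed separately per campaign, cut at about 7.5% in these data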;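 also: 0% = DMSO wells and 100% = 10 µM SAHA wells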
GAA30 counter: GAA30 FXN promoter activators, confirmation, counter-screen for GAA850 frataxin promoter activator project, cell-based, luminescence, HEK293, lucGAA30, triplicate; shares compounds with FXN GAA850 act; HEK293 lucGAA30 FXN promoter luciferase, 24 h; DMSO = 0%, 5 µM ipriflavone = 100%; activation, % at 6 µM; 66% of 1,900 active;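 active = mean activation above the mean of solvent-only control wells plus 3 SD, cut at about 22% in these data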;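 also: counterscreen of GAA850 promoter hits where activity marks nonselective or luminescence artifacts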
FXN GAA850 conf: FXN GAA850 promoter activators in reporter cells, confirmation, cell-based, luminescence, HEK293 lucGAA850, triplicate; shares compounds with FXN GAA850 act; HEK293 lucGAA850 FXN promoter luciferase reporter, 24 h; 100% = activation by SAHA; activation, % at 6 µM; 86% of 1,900 active; AID 588351, 2011;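 active = mean activation above a set limit taken from the primary screen, cut at about 8% in these data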;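 also: 0% = DMSO wells and 100% = 10 µM SAHA wells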
SMARCA2 act conf: SMARCA2 (BRM) function activators, confirmation, cell-based, luminescence, triplicate; shares compounds with SMARCA2 activ; MG213 cells, MMTV-luciferase with dexamethasone, overnight; MG213 cells expressing E1A, Rb sequestered; DMSO wells 0%, reference activator 100%; activation, % at 9.1 µM; 30% of 3,500 active;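 active = activation above its plate's cutoff, the mean activation of tested wells plus 3 SD, cut at about 7.9% in these data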
VP16 Luc act: GAL4-VP16 luciferase reporter activation, counter-screen for SMARCA2 (BRM) activator project, cell-based, pG5luc, luminescence, high throughput; 41% of 3,500 active; AID 686939, 2013; activation, % at 9.1 µM; shares compounds with SMARCA2 activ; HEK293 GAL4-VP16 pG5luc reporter; scaled: DMSO wells 0%, SAHA wells 100%;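 active = activation above the solvent-only control well mean plus 3 SD, averaged across control plates, cut at about 5.2% in these data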
An asterisk follows results filed as active; · = no result shown. In the library only some 3.4% were active in any assay of this set; here they are far more common.

SMILES	GalR3 antagonist	Cardio protect	Gli-Sufu block	COUP-TFII inh	SMARCA2 activ	FXN GAA850 act	GAA30 counter	FXN GAA850 conf	SMARCA2 act conf	VP16 Luc act
COc1ccc(C2=Nn3c(nnc3-c3ccco3)SC2)cc1OC	9	17	13	-107	8.2*	10*	37*	20*	13*	9.2*
CCN(CC)CCn1c2ccccc2c2nc3ccc([N+](=O)[O-])cc3cc21	-2	-5	-68	-27	10*	11*	24*	28*	99*	5
NC(c1csc(Nc2cnccn2)n1)c1ccccc1Cl (centres undefined)	-7	7	·	6	0	3	·	·	·	·
N/C(=N\OC(=O)c1cccs1)c1ccccc1	-6	-12	-6	-37	18*	7.7*	99*	28*	12*	6.8*
CCn1c(SCc2nc3ccccc3s2)nc2cc(S(=O)(=O)N3CCOCC3)ccc21	-1	4	-11	-16	10*	12*	81*	33*	3	4
Fc1ccccc1/C=N/Nc1ncnc2nc[nH]c12	-1	26	-24	-57	9.6*	11*	98*	47*	17*	5.8*
COC(=O)C(N)Cc1ccc(Cl)cc1 (centres undefined)	-3	12	7	-12	5	0	·	·	·	·
COC(=O)C1CN(Cc2ccc(OC)cc2)CCS(=O)(=O)N1Cc1cn(Cc2ccccc2)nn1 (centres undefined)	·	·	·	4	-1	·	·	·	·	·
N#C/C(=C/c1ccco1)c1nc2ccccc2s1	-11	-8	-57	-51	18*	7.7*	142*	45*	9.3*	14*
COc1ccc(/C=C/C(=O)NC(=S)NNC(=O)c2cnccn2)cc1	-3	41	39	-19	-1	-1	·	·	·	·
COc1cccc(-n2cc(CN(C)Cc3nc(Cc4cccc(F)c4)no3)cn2)c1	-3	-6	-6	5	-4	0	·	·	·	·
Cc1nc2sc(-c3ccccc3)cc2c(=O)n1/N=C/N(C)C	-1	2	·	-45	5	7	·	·	·	·
CCCCCCCCN1CN2Cc3cc(OC)ccc3C2CS1(=O)=O (centres undefined)	·	·	·	2	-3	·	·	·	·	·
COc1ccc(-c2nc(-c3ccc(O)cc3O)cs2)cc1OC	10	41	-40	-64	8.8*	8.7*	75*	36*	18*	12*
C/C(=N\NC(=O)c1sccc1C)c1ccncc1	-1	-2	-58	-53	9.2*	8.2*	82*	32*	9.4*	10*
Cc1ccccc1C1=NC(C(F)(F)F)(C(F)(F)F)c2c(n(C)c(=O)n(C)c2=O)N1	3	-5	6	-10	-5	3	·	·	·	·
Cc1ccc(-c2cc(-c3ccccc3)[nH]c(=S)c2C#N)cc1	1	0	6	8	-4	0	·	·	·	·
N#Cc1ccccc1OCC(=O)Nc1ccc2c(c1)OCCCO2	-8	10	13	-31	6	6	·	·	·	·
Clc1ccc(-c2csc(Nc3ccccc3)[n+]2Cc2ccco2)c(Cl)c1	-10	-7	-58	-5	9.0*	7.9*	83*	37*	4	6.1*
COc1ccc(Oc2cccc3c2S(=O)(=O)N(C2CC2)C[C@@H](COCc2ccccc2)O3)cc1	-8	·	·	4	-3	·	·	·	·	·
COc1ccccc1NS(=O)(=O)c1cc(NC(=O)/C=C/c2cccs2)ccc1N1CCOCC1	-2	5	43	-1	18*	9.9*	-9	6	9.2*	3
CCOC(=O)[C@]12CCCCC/C=C\1N(Cc1ccc(OC)cc1)C(=O)[C@H]2CC(=O)N1CCC(c2ccccc2)CC1	·	·	·	13	-2	·	·	·	·	·
COC(=O)Cc1nnn2c1[C@H](C)[C@H](c1cccc(OC)c1OC)OCC2	-6	·	·	-12	0	·	·	·	·	·
CCOC(=O)c1nc2ccccc2c(=O)[nH]1	-1	5	-13	-20	9.3*	8.1*	69*	23*	4	2
COc1cccc(-c2cnc3c(NC=O)cc(-c4ccc(N5CCN(C)CC5)cc4)cn23)c1	-4	-11	·	-28	15*	8.8*	83*	40*	37*	3
SMILES	GalR3 antagonist	Cardio protect	Gli-Sufu block	COUP-TFII inh	SMARCA2 activ	FXN GAA850 act	GAA30 counter	FXN GAA850 conf	SMARCA2 act conf	VP16 Luc act
COC(=O)N1CCC[C@H]1c1cccc2[nH]cc(C)c12	·	·	·	4	3	·	·	·	·	·
Cc1ccc([N+](=O)[O-])cc1-c1ccc(/C=C(\C#N)c2[nH]nc(N)c2C#N)o1	-7	43	-39	-21	9.5*	8.7*	48*	20*	1	12*
COc1ccccc1C(=O)Nc1ccc2c(c1)nc1n2CCSC1	-2	-12	-74	-16	8.9*	8.0*	98*	27*	15*	5.6*
COCCN1CCN(c2c(C)c(C)nc3cc(-c4cccc(OC)c4)nn23)CC1	-4	16	2	-42	11*	10*	72*	20*	9.7*	5
CCOC(=O)C1(Cc2ccc(OC)cc2)CCN(S(C)(=O)=O)CC1	-8	3	-9	1	1	0	·	·	·	·
Nc1ncnc2c1ncn2[C@@H]1O[C@H](C(=O)N2CCN(Cc3ccccn3)CC2)[C@@H](O)[C@H]1O	·	-1	·	·	·	·	·	·	·	·
N=c1c2c(-c3ccccc3)c(-c3ccccc3)n(Cc3ccccc3)c2ncn1C1CCOCC1	·	·	·	16	0	·	·	·	·	·
Cc1ccccc1NC(=O)Cc1nc(COC(=O)c2ccc(S(C)(=O)=O)c([N+](=O)[O-])c2)cs1	·	-24	-12	·	·	2	·	·	·	·
